Test results taken from PubChem BioAssay (NCI).
Several values for one entry are separate records, joined by “and”; a condition that tells them apart may be missing. Equal entries are not always repeated. The panel holds about 79,000 compounds, 15% with a hit somewhere; the sample as a whole holds those more often. Activity calls are given as the source filed them. Rule as the data show it: active = growth inhibition above about 70%; inactive = the rest.

assay: NCI Yeast Anticancer Drug Screen. Data for the bub3 strain (AID 167); details: S. cerevisiae bub3 mutant strain, at 50.0 µM, active compounds read high
Procedure, shortened: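 Mutant yeast screening strain plus compound; vehicle-treated cultures serve as the 0% inhibition reference.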

Compound	growth inhibition
c1ccc(NC2=NCCN2)nc1	25.4% (inactive)
C[CH2][Sn]([CH2]C)([CH2]C)[O]C(=O)CO	86.8% (active)
CC12CCC(O)CC1CCC1C2CCC2(C)C1CC1CC(=O)OC12 (centres undefined)	98.9% (active)
Nc1ccc(N=Nc2ccccc2)cc1	37.4% (inactive)
C[n+]1c(/C=C/c2ccc(O)c3ncccc23)[se]c2ccccc21	93% (active)
COC(=O)C1=C(C)N2CCSC2(C)C(C(=O)OC)C1c1cccc(Cl)c1 (centres undefined)	81.5% (active)
O=[N+]([O-])/C=C/c1ccccc1	96.4% (active)
CC12CCC(O)CC1CCC1C2CCC2(C)C(C(=O)CC(O)C(F)(F)F)CCC12 (centres undefined)	84% (active)
CC(C)NCC(O)c1ccc(O)c(O)c1.[Pt].c1ccc([PH+](c2ccccc2)c2ccccc2)cc1.c1ccc([PH+](c2ccccc2)c2ccccc2)cc1	98.8% (active)
CCOC(=O)/C(=C\c1ccc(C(=O)OC)cc1)[Se]c1ccccc1	38.4% (inactive)
CC/C(=C/c1ccc2c(c1)OCO2)[N+](=O)[O-]	98.5% (active)
CCOC(=O)C1=C(C)NC(=O)NC1c1ccc(N(CCCl)CCCl)cc1Cl (centres undefined)	92.6% (active)
S=C(S)N1CCOCC1	98.3% (active)
CCOC(=O)c1ccccc1N	7.7% (inactive)
C[n+]1c(/C=C/c2ccc(O)c(O)c2)[se]c2ccccc21	56.1% (inactive)
CS(=O)(=O)[O-].CS(=O)(=O)[O-].NC1CCCCC1N.[Pt+4] (centres undefined)	91.2% (active)
COc1ccc2c(c1O)-c1cccc3c1[C@@H](C2)N(CCCl)CC3	44.4% (inactive)
COC(=O)CC1(C(=O)O)CC2(Cl)C(Cl)=C(Cl)C1(Cl)C2(Cl)Cl (centres undefined)	36.8% (inactive)
CCCCN(C)CC(C(C)=O)C(c1ccccc1)c1c(O)c2ccccc2oc1=O (centres undefined)	81.5% (active)
O=[n+]1c2ccccc2n([O-])c2ccccc21.[Cl][Ni][Cl]	89% (active)

Compound	growth inhibition
COc1ccc(C(Cc2ccc(Cl)c(Cl)c2)NCCO)cc1 (centres undefined)	59.1% (inactive)
O=C(N/N=C/c1cc(Cl)cc(Cl)c1[O-])c1ccccc1O.O=C(N/N=C/c1cc(Cl)cc(Cl)c1[O-])c1ccccc1O.[Zn+2]	92.7% (active)
Oc1ccc(Cl)cc1Sc1cc(Cl)ccc1O	99.3% (active) and 99.5% (active) and 99.6% (active)
O=S(=O)([O-])[O-].[OH3+].[OH3+].[OH3+].[Ru+2].c1ccccc1	90.7% (active)
CCCCCC(Cn1ccnc1)c1ccc(Cl)cc1Cl (centres undefined)	99.8% (active)
CC1=C(CO)C(=O)OC(C(C)C2CCC3C4CC5OC56C(O)C(N5CC5)=CC(=O)C6(C)C4CCC23C)C1 (centres undefined)	75.2% (active)
CCCC[CH2][Sn]([CH2]CCCC)[CH2]CCCC.CCCC[CH2][Sn]([CH2]CCCC)[CH2]CCCC	98.8% (active)
CCC[CH2][Sn]1([CH2]CCC)[O]C(=O)C(C(C)C)N=Cc2ccccc2[O]1 (centres undefined)	90.8% (active)
Oc1c(Cl)cc(-c2cc(Cl)c(O)c(Cl)c2)cc1Cl	86.7% (active)
CC(=O)Nc1ccc(/C=N/N=C(/N)N[N+](=O)[O-])cc1	71.5% (active)
CC(Br)c1ccccc1 (centres undefined)	65.8% (inactive)
C[Si]1(C)CCCCC2(C1)C(=O)NC(=O)NC2=O	10.8% (inactive)
CCCCCCCCCCCCCCCc1cccc(O)c1O	48.4% (inactive)
CC1(C)OC2OC3C(CN(CCCl)Cc4ccccc4)OC(c4ccccc4)OC3C2O1 (centres undefined)	-2.9% (inactive)
FC(F)(F)c1nc2ccc(SSc3ccc4nc(C(F)(F)F)[nH]c4c3)cc2[nH]1	95.5% (active)
O=[N+]([O-])c1csc([N+](=O)[O-])c1	99.2% (active)
CCc1cc2c(cc1-c1csc(C/C(N)=N/O)n1)C(C)(C)CCC2(C)C	91% (active)
CCCCCCCC[N+](CCCC)(CCCC)CCCC (tested in a mixture with another compound)	99.7% (active)
CCC[CH2][Sn]([CH2]CCC)([S]C#N)[S]C#N	89.1% (active)
